The target of assay [1] is T1, Muscle, skeletal receptor tyrosine-protein kinase (Homo sapiens) (UniProt O15146).
T1 sequence (whole entry): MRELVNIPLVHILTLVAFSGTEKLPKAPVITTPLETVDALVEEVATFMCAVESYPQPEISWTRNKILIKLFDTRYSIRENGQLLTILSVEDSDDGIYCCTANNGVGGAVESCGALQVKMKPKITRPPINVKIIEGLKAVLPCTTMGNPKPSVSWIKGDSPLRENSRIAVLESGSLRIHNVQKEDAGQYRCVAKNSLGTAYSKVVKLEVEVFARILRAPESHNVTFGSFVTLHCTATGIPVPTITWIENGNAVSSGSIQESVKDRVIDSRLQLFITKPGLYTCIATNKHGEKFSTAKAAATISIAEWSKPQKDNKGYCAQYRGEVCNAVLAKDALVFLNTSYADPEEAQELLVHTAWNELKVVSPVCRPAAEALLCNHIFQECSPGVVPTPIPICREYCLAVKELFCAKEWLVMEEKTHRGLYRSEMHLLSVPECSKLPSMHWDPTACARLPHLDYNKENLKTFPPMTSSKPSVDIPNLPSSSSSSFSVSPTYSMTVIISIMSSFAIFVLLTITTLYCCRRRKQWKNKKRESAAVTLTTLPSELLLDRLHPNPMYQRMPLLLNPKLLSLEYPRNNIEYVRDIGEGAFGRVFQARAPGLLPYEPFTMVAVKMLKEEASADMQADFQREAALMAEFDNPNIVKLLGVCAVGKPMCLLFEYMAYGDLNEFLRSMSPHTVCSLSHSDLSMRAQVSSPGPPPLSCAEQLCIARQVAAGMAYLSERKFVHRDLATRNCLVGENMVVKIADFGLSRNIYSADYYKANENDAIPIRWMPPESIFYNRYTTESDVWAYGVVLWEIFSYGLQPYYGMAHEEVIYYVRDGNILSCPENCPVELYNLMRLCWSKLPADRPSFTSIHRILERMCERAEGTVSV
Particulars: at 1 µM.

Assay [2] deals with T1, Muscle, skeletal receptor tyrosine-protein kinase (Homo sapiens). Particulars: at 10 µM.
In assay [3] the target is T2, Serine/threonine-protein kinase Nek11 (Homo sapiens) (UniProt Q8NG66).
T2 sequence (whole entry): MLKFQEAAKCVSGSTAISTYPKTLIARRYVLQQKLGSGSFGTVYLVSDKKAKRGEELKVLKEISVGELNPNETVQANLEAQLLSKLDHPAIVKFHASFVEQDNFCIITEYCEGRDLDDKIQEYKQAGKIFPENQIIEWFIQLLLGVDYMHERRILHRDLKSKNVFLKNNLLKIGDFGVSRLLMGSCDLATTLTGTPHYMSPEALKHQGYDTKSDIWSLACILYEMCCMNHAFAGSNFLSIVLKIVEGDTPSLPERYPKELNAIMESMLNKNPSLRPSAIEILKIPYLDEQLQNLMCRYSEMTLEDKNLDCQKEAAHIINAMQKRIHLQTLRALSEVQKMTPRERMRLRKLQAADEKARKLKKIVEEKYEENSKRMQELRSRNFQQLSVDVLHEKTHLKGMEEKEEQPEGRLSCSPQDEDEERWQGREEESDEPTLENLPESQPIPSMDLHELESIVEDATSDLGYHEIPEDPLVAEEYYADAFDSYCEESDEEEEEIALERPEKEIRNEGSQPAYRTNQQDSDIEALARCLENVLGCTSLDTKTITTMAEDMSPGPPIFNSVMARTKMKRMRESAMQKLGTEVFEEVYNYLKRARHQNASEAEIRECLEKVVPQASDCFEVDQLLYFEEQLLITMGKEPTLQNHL
Particulars: at 1 µM.

The target of assay [4] is T2, Serine/threonine-protein kinase Nek11 (Homo sapiens). Particulars: at 10 µM.
For assay [5], the target named is T3, Serine/threonine-protein kinase Nek2 (Homo sapiens) (UniProt P51955).
T3 sequence (whole entry): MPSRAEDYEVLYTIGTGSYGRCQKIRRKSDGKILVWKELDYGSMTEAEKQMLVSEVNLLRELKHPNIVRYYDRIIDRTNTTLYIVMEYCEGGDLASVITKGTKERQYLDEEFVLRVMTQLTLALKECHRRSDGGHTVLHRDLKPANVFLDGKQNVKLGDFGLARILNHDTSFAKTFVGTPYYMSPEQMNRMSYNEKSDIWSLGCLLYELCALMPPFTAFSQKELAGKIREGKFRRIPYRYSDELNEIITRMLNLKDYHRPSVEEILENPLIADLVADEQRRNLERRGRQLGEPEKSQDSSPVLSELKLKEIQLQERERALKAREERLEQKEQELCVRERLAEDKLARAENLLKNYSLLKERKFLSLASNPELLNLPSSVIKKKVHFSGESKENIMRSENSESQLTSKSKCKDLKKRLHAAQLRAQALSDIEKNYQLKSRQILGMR
The following applies: at 1 µM.

Assay [6] addresses T3, Serine/threonine-protein kinase Nek2 (Homo sapiens). The following applies: at 10 µM.
Assay [7] addresses T4, Serine/threonine-protein kinase Nek3 (Homo sapiens) (UniProt P51956).
T4 sequence (whole entry): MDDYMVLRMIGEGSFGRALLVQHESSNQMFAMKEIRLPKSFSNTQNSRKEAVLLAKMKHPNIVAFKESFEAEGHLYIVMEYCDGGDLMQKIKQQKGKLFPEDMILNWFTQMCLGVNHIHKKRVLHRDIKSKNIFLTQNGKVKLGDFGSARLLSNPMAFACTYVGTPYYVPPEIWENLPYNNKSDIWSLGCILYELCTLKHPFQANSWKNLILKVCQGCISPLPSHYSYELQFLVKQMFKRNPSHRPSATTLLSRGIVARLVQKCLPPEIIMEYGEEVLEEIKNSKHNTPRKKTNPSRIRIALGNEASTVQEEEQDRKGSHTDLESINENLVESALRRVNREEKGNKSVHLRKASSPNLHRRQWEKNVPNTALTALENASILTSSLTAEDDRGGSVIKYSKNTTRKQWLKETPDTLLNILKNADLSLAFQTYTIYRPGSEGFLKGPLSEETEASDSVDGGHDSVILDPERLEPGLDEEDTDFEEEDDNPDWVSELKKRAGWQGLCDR
The following applies: at 1 µM.

Assay [8] concerns the target T4, Serine/threonine-protein kinase Nek3 (Homo sapiens). The following applies: at 10 µM.
For assay [9], the target named is Serine/threonine-protein kinase tousled-like 2 (Homo sapiens) (UniProt Q86UE8). The following applies: at 1 µM.
The target is the same in assay [10]. Particulars: at 10 µM.
Assay [11] concerns the target T5, Testis-specific serine/threonine-protein kinase 1 (Homo sapiens) (UniProt Q9BXA7).
T5 sequence (whole entry): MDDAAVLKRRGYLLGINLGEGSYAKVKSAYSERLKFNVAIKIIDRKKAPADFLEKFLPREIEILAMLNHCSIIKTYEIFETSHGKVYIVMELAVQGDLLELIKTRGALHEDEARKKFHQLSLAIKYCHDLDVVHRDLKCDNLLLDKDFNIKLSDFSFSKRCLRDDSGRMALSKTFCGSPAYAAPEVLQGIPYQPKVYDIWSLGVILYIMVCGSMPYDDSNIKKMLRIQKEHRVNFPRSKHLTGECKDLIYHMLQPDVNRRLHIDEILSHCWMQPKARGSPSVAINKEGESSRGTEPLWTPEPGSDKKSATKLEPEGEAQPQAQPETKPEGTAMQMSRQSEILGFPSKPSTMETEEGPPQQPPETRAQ
Particulars: at 1 µM.

Assay [12] concerns the target T5, Testis-specific serine/threonine-protein kinase 1 (Homo sapiens). Particulars: at 10 µM.
For assay [13], the target named is T6, Testis-specific serine/threonine-protein kinase 2 (Homo sapiens) (UniProt Q96PF2).
T6 sequence (whole entry): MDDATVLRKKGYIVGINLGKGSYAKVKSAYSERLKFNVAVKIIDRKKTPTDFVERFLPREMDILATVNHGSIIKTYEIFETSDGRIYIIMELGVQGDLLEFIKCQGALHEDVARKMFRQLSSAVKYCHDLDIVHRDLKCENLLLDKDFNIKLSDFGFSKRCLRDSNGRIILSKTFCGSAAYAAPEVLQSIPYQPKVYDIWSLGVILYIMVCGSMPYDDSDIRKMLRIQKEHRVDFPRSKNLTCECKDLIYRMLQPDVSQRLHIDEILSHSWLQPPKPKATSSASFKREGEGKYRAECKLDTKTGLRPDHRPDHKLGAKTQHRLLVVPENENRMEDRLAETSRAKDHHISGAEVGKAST
The following applies: at 10 µM.

Assay [14] concerns the target T7, Tyrosine-protein kinase Tec (Homo sapiens) (UniProt P42680).
T7 sequence (whole entry): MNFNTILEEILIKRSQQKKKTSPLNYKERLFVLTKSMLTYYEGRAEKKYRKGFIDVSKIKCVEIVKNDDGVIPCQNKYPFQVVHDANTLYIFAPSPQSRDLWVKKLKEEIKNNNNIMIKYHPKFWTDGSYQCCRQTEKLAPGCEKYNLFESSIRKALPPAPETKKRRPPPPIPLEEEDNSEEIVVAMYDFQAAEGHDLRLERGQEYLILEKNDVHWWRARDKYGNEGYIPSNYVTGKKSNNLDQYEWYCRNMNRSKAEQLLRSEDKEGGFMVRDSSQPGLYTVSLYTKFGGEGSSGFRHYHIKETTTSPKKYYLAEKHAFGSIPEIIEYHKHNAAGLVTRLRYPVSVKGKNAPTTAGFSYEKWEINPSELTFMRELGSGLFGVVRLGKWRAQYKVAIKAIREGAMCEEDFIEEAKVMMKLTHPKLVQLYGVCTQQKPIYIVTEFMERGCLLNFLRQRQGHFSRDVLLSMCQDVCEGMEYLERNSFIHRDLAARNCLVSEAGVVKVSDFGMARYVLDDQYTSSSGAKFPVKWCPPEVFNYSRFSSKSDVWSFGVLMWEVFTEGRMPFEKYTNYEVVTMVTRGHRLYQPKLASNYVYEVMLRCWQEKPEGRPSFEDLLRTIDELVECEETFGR
Particulars: at 1 µM.

Assay [15] deals with T7, Tyrosine-protein kinase Tec (Homo sapiens). Particulars: at 10 µM.
In assay [16] the target is Angiopoietin-1 receptor (Homo sapiens) (UniProt Q02763). Particulars: at 1 µM.
The target is the same in assay [17]. The following applies: at 10 µM.
In assay [18] the target is High affinity nerve growth factor receptor (Homo sapiens) (UniProt P04629). The following applies: at 1 µM.
Assay [19] has the same target. Particulars: at 10 µM.
Assay [20] deals with BDNF/NT-3 growth factors receptor (Homo sapiens) (UniProt Q16620). Particulars: at 1 µM.
Chain of BDNF/NT-3 growth factors receptor (Homo sapiens) (Q16620 32-822 limits assumed): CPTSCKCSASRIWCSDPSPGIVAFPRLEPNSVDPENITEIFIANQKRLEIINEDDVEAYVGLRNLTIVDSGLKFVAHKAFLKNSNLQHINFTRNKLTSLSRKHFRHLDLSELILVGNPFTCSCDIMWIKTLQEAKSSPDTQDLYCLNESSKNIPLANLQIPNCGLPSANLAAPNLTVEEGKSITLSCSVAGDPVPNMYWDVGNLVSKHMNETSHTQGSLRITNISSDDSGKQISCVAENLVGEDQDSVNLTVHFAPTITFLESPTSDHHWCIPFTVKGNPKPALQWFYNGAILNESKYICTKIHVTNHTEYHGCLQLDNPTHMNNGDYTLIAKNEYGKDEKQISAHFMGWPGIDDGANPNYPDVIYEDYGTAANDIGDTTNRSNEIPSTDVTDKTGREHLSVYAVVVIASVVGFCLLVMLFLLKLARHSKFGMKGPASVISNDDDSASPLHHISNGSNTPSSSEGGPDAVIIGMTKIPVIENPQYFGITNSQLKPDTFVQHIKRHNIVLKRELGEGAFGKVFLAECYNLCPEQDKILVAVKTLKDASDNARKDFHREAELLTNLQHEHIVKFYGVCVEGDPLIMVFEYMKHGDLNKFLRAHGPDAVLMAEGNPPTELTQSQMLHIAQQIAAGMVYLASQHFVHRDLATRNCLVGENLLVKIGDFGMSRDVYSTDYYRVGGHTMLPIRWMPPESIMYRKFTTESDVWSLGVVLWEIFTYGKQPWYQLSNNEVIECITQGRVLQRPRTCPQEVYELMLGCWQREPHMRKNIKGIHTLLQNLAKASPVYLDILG

Chain of High affinity nerve growth factor receptor (Homo sapiens) (P04629 33-796 limits assumed): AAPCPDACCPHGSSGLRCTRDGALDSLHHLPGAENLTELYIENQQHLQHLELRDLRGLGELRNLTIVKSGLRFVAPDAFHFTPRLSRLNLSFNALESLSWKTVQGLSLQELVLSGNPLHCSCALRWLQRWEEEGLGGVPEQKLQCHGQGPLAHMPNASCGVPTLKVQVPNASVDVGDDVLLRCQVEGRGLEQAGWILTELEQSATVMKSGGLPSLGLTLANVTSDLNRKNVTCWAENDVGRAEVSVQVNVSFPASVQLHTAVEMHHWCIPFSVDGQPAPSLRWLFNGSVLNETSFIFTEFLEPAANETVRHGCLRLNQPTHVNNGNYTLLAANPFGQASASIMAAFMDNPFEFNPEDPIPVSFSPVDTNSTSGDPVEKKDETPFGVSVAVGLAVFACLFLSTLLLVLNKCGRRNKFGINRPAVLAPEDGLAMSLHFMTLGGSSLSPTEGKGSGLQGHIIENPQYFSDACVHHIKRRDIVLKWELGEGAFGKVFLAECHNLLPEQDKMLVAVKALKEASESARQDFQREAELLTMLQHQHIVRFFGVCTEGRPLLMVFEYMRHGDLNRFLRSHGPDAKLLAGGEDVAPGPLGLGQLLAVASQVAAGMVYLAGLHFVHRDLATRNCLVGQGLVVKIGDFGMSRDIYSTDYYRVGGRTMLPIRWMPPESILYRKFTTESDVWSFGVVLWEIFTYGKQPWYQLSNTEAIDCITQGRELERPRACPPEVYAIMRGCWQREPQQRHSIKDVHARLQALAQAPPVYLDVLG
Chain of Serine/threonine-protein kinase tousled-like 2 (Homo sapiens) (Q86UE8 whole entry, looked up): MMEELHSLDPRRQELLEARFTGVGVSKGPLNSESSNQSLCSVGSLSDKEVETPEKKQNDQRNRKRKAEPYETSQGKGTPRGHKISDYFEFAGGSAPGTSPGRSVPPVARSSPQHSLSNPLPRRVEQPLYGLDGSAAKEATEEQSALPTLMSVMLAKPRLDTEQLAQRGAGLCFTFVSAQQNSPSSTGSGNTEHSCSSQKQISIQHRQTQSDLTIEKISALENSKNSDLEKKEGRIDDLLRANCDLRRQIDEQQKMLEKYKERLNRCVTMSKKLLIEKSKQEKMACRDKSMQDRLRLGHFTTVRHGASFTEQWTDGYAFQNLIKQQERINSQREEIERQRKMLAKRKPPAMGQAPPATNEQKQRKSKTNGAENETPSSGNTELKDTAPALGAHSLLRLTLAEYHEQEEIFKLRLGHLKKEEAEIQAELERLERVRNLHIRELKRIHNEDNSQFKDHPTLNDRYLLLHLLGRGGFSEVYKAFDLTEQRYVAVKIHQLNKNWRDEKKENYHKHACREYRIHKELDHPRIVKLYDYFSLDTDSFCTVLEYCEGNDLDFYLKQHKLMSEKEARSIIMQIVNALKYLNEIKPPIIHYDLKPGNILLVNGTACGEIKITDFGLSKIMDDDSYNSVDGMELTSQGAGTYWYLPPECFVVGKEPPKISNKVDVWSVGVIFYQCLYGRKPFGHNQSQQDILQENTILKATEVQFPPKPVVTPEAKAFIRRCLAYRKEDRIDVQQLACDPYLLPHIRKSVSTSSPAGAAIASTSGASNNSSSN
Chain of Angiopoietin-1 receptor (Homo sapiens) (Q02763 whole entry): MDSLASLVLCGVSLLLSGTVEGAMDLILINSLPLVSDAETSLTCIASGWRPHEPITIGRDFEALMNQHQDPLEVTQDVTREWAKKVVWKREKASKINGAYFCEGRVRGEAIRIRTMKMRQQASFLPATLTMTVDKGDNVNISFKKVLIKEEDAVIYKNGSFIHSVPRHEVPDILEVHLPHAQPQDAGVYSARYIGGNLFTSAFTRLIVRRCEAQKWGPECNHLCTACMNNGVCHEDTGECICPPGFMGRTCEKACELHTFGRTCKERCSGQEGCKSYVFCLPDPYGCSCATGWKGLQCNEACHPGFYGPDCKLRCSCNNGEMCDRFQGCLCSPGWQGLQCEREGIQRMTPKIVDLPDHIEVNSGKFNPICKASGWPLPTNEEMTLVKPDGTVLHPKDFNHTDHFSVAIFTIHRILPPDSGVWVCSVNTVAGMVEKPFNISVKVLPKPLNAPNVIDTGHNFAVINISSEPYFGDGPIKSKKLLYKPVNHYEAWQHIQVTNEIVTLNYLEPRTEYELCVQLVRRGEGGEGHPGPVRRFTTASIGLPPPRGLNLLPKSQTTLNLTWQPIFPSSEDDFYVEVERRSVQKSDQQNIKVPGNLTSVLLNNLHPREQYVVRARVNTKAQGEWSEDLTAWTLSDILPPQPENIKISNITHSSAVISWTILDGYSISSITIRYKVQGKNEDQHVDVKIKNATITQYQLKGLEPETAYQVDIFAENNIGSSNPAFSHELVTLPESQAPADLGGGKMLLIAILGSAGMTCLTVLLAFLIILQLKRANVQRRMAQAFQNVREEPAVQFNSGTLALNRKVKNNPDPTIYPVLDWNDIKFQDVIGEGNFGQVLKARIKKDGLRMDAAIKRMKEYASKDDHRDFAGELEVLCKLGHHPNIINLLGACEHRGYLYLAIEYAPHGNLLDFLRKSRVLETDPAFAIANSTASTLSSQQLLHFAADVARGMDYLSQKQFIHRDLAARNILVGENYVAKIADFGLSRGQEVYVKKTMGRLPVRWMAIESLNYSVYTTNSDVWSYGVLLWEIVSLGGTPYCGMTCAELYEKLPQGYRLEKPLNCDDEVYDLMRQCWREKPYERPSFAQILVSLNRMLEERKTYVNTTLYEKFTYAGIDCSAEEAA

The term residual activity denotes the signal under treatment as a percentage of the control signal. With `COc1ccc(C(=O)Nc2sc3c(c2C(N)=O)CCCC3)cc1OC`, the residual activity stood at 92% in assay [1]; 84% in assay [2]; 77% in assay [3]; 96% in assay [4]; 80% in [5]; 103% in assay [6]. Further, the residual activity in assay [7] stood at 110%; in assay [8] it was 72%; in assay [9] it was 95%; in assay [10], 87%; in [11], 94%; in assay [12], 75%. For the same molecule, the residual activity in [13] was determined as 85%; in [14], 89%; in assay [15] it was 86%; in [16], 79%; in [17], 59%; in [18], 58%. In addition, the residual activity in [19] turned out to be 76%; in assay [20], 70%.

On to `O=C(O)c1ccc2c3c1cccc3c(=O)n1c3ccccc3nc21`, for which the residual activity is 105% in [1]; 94% in assay [2]; 80% in [3]; 93% in [4]; 123% in assay [5]; 102% in assay [6]. Moreover, the residual activity in [7] turned out to be 93%; in assay [8] it was 97%; in assay [9], 104%; in assay [10], 97%; in [11] it was 106%; in assay [12], 79%. The residual activity in assay [13] was determined as 108%; in assay [14] it was 99%; in [15] it was 82%; in assay [16] it was 106%; in assay [17] it was 99%; in assay [18] it was 78%. In addition, the residual activity worked out at 19% in assay [19] and 86% in assay [20].

Consider `Cn1cc(/C=C2\C(=O)Nc3ccc(S(N)(=O)=O)cc32)c2ccccc21`, for which the residual activity in assay [1] was found to be 69%; in [2], 28%; in assay [3], 83%; in assay [4], 90%; in [5], 79%; in assay [6], 26%. Besides, the residual activity was 72% in assay [7]; 19% in [8]; 87% in [9]; 43% in [10]; 19% in [11]; 14% in [12]. For the same molecule, the residual activity came out at 72% in assay [13]; 52% in assay [14]; 6% in assay [15]; 86% in assay [16]; 73% in assay [17]; 1% in assay [18]. Further, the residual activity in [19] worked out at 1%; in assay [20] it was 23%.

Take `COc1ccc(CNc2nc(N(CCO)CCO)nc3c2ncn3C(C)C)cc1`: the residual activity is 86% in assay [1]; 73% in assay [2]; 53% in [3]; 64% in assay [4]; 90% in assay [5]; 85% in assay [6]. Besides, the residual activity in [7] came to 71%; in [8], 90%; in [9] it was 83%; in [10], 85%; in [11], 86%; in [12], 70%. The residual activity came out at 87% in assay [13]; 103% in assay [14]; 79% in assay [15]; 101% in assay [16]; 80% in assay [17]; 75% in assay [18]. Also, the residual activity in assay [19] was determined as 56%; in [20], 72%.

Values taken from ChEMBL document CHEMBL2218924, “A broad activity screen in support of a chemogenomic map for kinase signalling research and drug discovery” (Biochem J, 2013).
